# From PubChem BioAssay (NCATS)
# “And” between values parts separate entries of the source, which are not always exact repeats. Equal values may be shown once. Inconclusive results are not listed. Entries that show only a call come without a potency. Values without a mark were called inactive. The source made the active and inactive calls. The call rests on the fitted dose curve; in most records, active means well fitted cell-killing curve with a large enough effect; inconclusive means small, poorly fitted or top-dose-only effect; inactive means flat fitted curve, though single readings scatter.
# Assay: qHTS of pediatric cancer cell lines to identify multiple opportunities for drug repurposing: Primary screen for BT-12 cells (AID 1347101); further: nearly all actives have a fitted effect of over 25% in size
# Details: BT-12 viability, CellTiter-Glo luminescence, 48 h; series mostly up to 57.3 µM; activity change, negative = cytotoxic: at the top concentration
# Description: Drug repurposing or repositioning has been offered as a strategy for drug development in oncology programs. This approach has special potential for childhood cancers and other rare or orphan diseases, where the expected return on new drug development has been a disincentive to pharmaceuticals.
# In this project we exploit the poly-pharmacology of drugs to discover new indications via phenotypic screening of a panel of 19 well-characterized cell lines derived from solid tumors seen in children and adolescents. The goal is to identify approved drugs with previously unrecognized anticancer properties that has the potential to reveal new mechanisms and biological processes involved in carcinogenesis or drug resistance. We employed a titration-based paradigm (quantitative high-throughput screening or qHTS), where all compounds were tested at multiple concentrations for their effect on cell viability. Concentration-response curves (CRCs) were derived directly from the primary screen, and both potency and efficacy values were used to identify compounds with robust bioactivity profiles. We screened the NIH Chemical Genomics Center (NCGC) Pharmaceutical Collection (NPC) and Mechanism Interrogation Plate (MIPE) small molecule collections of approved and investigational compounds against these cell lines; and measured metabolically active cells after 48 hours of compound treatment as a proxy for cell viability.
# Assay Submitter: Nathalia J. Martinez, National Center for Advancing Translational Sciences, National Institutes of Health, Rockville, MD, USA; email: natalia.martinez@nih.gov
# [1] Shen, M et al. Quantitative high-throughput phenotypic screening of pediatric cancer cell lines identifies multiple opportunities for drug repurposing. Oncotarget 2017 Dec 19;9(4):4758-4772. PMID 29435139.
# The cells were obtained from University of North Carolina (UNC), Pediatric Preclinical Testing Program (PPT), and Coriell Institute (CI).
# qHTS cell viability assay:
# Cells were assayed in growth media at a density of 500-1,000 cells/well. Five microliters of cells were dispensed into 1,536-well, white, solid-bottom, TC-treated plates (Greiner Bio One) using a multidrop dispenser and incubated at 37 degrees C, 5% CO2, under a humidified atmosphere for 5 hours. Twenty-three nanoliters of compounds and controls (neutral control DMSO or positive control bortezomib at final concentration of 2.3 µM) were subsequently transferred by Kalypsys pintool. For primary screens, the MIPE collection was tested at 11-point dilutions (final concentrations range from 0.78 nM to 46 µM) and the NPC collection at 8-point dilutions (final concentrations range from 0.59 nM to 46 µM). Compounds tested in follow-up screens were assayed at 11-point dilutions. Cells were incubated for 48 hours, followed by addition of 3 µL of CellTiter-Glo (Promega). After a 15 min incubation at room temperature, samples were analyzed for luminescence intensity using a ViewLux High-throughput CCD imager equipped with clear filters.
# Potency means the concentration at half of the fitted maximal effect.
Compound,Potency,"activity change, negative = cytotoxic [%]"
CC(=O)[C@H]1CC[C@H]2[C@@H]3CCC4=CC(=O)CC[C@]4(C)[C@H]3CC[C@]12C,24.3 µM (active),–
COc1ccccc1OCC(O)COC(N)=O (stereo not given),inactive,–
COc1cc([C@@H]2c3cc4c(cc3[C@H](O)[C@H]3COC(=O)[C@H]23)OCO4)cc(OC)c1OC,55 nM (active) and 1.9 nM (active),–
Cn1c(=O)c2c(ncn2CC(O)CO)n(C)c1=O (stereo not given),inactive,–
Nc1ccc(S(=O)(=O)Nc2ccccn2)cc1,inactive,–
CC(C)(C)C(=O)OCOP(=O)(COCCn1cnc2c(N)ncnc21)OCOC(=O)C(C)(C)C,11 µM (active) and 17.2 µM (active),–
C[C@@H](NCCCc1cccc(C(F)(F)F)c1)c1cccc2ccccc12,–,-2.94
Cc1cccc(Nc2ccncc2S(=O)(=O)NC(=O)NC(C)C)c1,inactive,–
CS(=O)(=O)c1ccc([C@@H](O)[C@@H](CO)NC(=O)C(Cl)Cl)cc1,–,-18
CN1CCN(c2c(F)cc3c(=O)c(C(=O)O)cn(CCF)c3c2F)CC1,inactive,–
Cc1nnc(NS(=O)(=O)c2ccc(N)cc2)s1,–,0.173
CC(C)C[C@H](NC(=O)[C@H](CCc1ccccc1)NC(=O)CN1CCOCC1)C(=O)N[C@@H](Cc1ccccc1)C(=O)N[C@@H](CC(C)C)C(=O)[C@@]1(C)CO1,87.1 nM (active) and 137 nM (active),–
CNC1CCCN(c2c(F)cc3c(=O)c(C(=O)O)cn(C4CC4)c3c2OC)C1 (stereo not given),–,9.23
COc1ncnc(NS(=O)(=O)c2ccc(N)cc2)c1OC,inactive,–
CN(CCOc1ccc(CC2SC(=O)NC2=O)cc1)c1ccccn1 (stereo not given),inactive,–
COC(=O)Nc1nc2ccc(C(=O)c3ccccc3)cc2[nH]1,347 nM (active) and 2.43 µM (active),–
NC(=O)c1cccnc1,inactive,–
Nc1nc(=S)c2[nH]cnc2[nH]1,8.71 µM (active) and 7.69 µM (active),–
COCCCOc1cc(C[C@@H](C[C@H](N)[C@@H](O)C[C@H](C(=O)NCC(C)(C)C(N)=O)C(C)C)C(C)C)ccc1OC,inactive,–
O=C(N[C@H](CO)[C@H](O)c1ccc([N+](=O)[O-])cc1)C(Cl)Cl,–,8.59

Compound,Potency,"activity change, negative = cytotoxic [%]"
COC(c1ccccc1)(c1ccccc1)[C@H](Oc1nc(C)cc(C)n1)C(=O)O,inactive,–
CN1CCCC(n2nc(Cc3ccc(Cl)cc3)c3ccccc3c2=O)CC1 (stereo not given),2.73 µM (active),–
CCCc1nc(C)c2c(=O)[nH]c(-c3cc(S(=O)(=O)N4CCN(CC)CC4)ccc3OCC)nn12,12.2 µM (active),–
CC(=O)[C@H]1CC[C@H]2[C@@H]3CC=C4C[C@@H](O)CC[C@]4(C)[C@H]3CC[C@]12C,inactive,–
COc1cc(NCc2ccc3nc(N)nc(N)c3c2C)cc(OC)c1OC,2.17 µM (active) and 55 nM (active),–
CCC(=O)O[C@]1(C(=O)SCF)[C@H](C)C[C@H]2[C@@H]3C[C@H](F)C4=CC(=O)C=C[C@]4(C)[C@@]3(F)[C@@H](O)C[C@@]21C,inactive,–
Cc1nnc(C(=O)NC(C)(C)c2nc(C(=O)NCc3ccc(F)cc3)c(O)c(=O)n2C)o1,inactive,–
CC1(C)[C@H](C(=O)O)N2C(=O)C[C@H]2S1(=O)=O,inactive,–
O[C@@H](CNC[C@H](O)[C@H]1CCc2cc(F)ccc2O1)[C@@H]1CCc2cc(F)ccc2O1,27.3 µM (active),–
CCOC(=O)c1ccc(C#Cc2ccc3c(c2)C(C)(C)CCS3)nc1,–,-14.6
CC1=CC(=O)c2ccccc2C1=O,inactive,–
CNS(=O)(=O)Cc1ccc2[nH]cc(CCN(C)C)c2c1,inactive,–
NC(N)=NC(N)=NCCc1ccccc1,19.3 µM (active),–
COc1ccc2cc3[n+](cc2c1OC)CCc1cc2c(cc1-3)OCO2,3.09 µM (active) and 4.32 µM (active),–
CCCc1cc(C(N)=S)ccn1,inactive,–
O=S(=O)(c1cccc2cnccc12)N1CCCNCC1,inactive,–
O=C(O)c1cccnc1,inactive,–
O=P(O)(O)C(O)(Cc1cccnc1)P(=O)(O)O,inactive,–
CCOc1cc(N)c(Cl)cc1C(=O)NCC1CN(Cc2ccc(F)cc2)CCO1 (stereo not given),–,3.34
Nc1nc(F)nc2c1ncn2[C@@H]1O[C@H](CO)[C@@H](O)[C@@H]1O,1.53 µM (active),–
